CCHF vOTU inh = blocks the CCHF virus ovarian tumor domain protease. AID 651958. inhibition, % at 11.5 µM. hit rate 0.55% among 370,000. CCHFV vOTU protease, Pep-AMC fluorescence; in the data active means inhibition above about 30%
TcdB inh = TcdB glycohydrolase inhibition | P18177 | inhibition, % at 9.99 µM | hit rate 0.24% among 350,000 | TcdB glycohydrolase enzymatic assay, plate reader | AID 652162; in the data active means inhibition above about 10%
PrPC TRFRET = inhibitors of human cell surface prion protein PrPC; P04156; AID 720596; hit rate 0.43% among 370,000; TR-FRET read-out; inhibition, % at 13.8 µM; in the data active means inhibition above about 24%
PriA SSB inh = inhibitors of Klebsiella pneumoniae PriA binding to SSB C-terminal tail; AlphaScreen SSBct-PriA binding, biotinylated peptide; hit rate 0.6% among 430,000; inhibition, % at 33 µM; in the data active means inhibition mostly above about 37%, no sharp cut-off; inactive means mostly below about 20%
Vc quorum ag = quorum light induction in luxS cqsA deficient V. cholerae. V. cholerae BH1578 lux reporter, luminescence, 6 h. activation, % at 18.7 µM. hit rate 0.16% among 350,000. AID 588436; in the data active means activation mostly above about 9.7%, no sharp cut-off
VHR inh abs = DUSP3 (human) phosphatase inhibition; AID 1654; inhibition, % at 13.3 µM; P51452; recombinant VHR phosphatase, pNPP absorbance; hit rate 0.52% among 290,000; in the data active means inhibition above about 50%
Target sequence (P51452 whole entry, looked up): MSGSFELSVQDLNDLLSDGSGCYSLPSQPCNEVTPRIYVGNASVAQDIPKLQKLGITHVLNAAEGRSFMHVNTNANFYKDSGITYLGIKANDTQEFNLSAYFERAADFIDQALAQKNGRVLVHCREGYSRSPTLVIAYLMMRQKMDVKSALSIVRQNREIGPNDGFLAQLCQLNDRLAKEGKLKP
A number is an active result; ! = not active in a repeat. A selection: hits, their analogues and other compounds. The true share with any hit is near 1.5%.

For O=C(Oc1c(CN2CCOCC2)cc(Cl)c2cccnc12)c1ccco1 the results were PriA SSB inh 101.0.
`CCc1nn(CCCC(=O)N2CCC(C)CC2)c(=O)c2cc3occc3n12` gave CCHF vOTU inh inactive, TcdB inh inactive, PrPC TRFRET inactive, PriA SSB inh inactive, Vc quorum ag inactive and VHR inh abs inactive.
O=c1oc2ccccc2c2c1SC(C(F)(F)F)C2 (stereo not drawn) was read as CCHF vOTU inh inactive, PrPC TRFRET inactive, PriA SSB inh inactive, Vc quorum ag inactive and VHR inh abs 56.
Cc1ccc(Cl)c2c(N=Nc3ccccc3)c(O)[nH]c12 was read as CCHF vOTU inh inactive, TcdB inh inactive, PrPC TRFRET inactive, PriA SSB inh inactive, Vc quorum ag inactive and VHR inh abs 52.
For Cc1c(Cl)ccc2sc(NCCN(C)C)nc12 the results were PriA SSB inh inactive.
For Cc1c(CNC(=O)c2c([N+](=O)[O-])cnn2C)cnn1C the results were CCHF vOTU inh inactive, TcdB inh 24, PrPC TRFRET inactive, PriA SSB inh inactive, Vc quorum ag inactive and VHR inh abs inactive.
For COc1ccc(CC(=O)N(CCN2CCOCC2)c2nc3ccc(SC)cc3s2)cc1OC the results were PriA SSB inh 29.
Screening CC(C)NC(=O)NNC(=O)c1cccn(Cc2cccc(F)c2)c1=O returned PriA SSB inh inactive.
Cc1ccc(NCCN(C)C)c2c(=O)c3cc(O)ccc3sc12 was read as CCHF vOTU inh inactive, TcdB inh 21.3, PrPC TRFRET inactive, PriA SSB inh 61.5 and Vc quorum ag inactive.
For Cc1cc(C)cc(C(=O)NCC2CCN(Cc3ccco3)CC2)c1 the results were PriA SSB inh inactive.
Screening Cc1ccc(-c2csc3nc(SCC(=O)Nc4ccc5c(c4)OCCO5)n(-c4ccccc4)c(=O)c23)o1 returned PriA SSB inh inactive.
Screening CN(C)S(=O)(=O)c1ccc(N2CCCC2)c(C(=O)Nc2nc3ccc(F)cc3s2)c1 returned CCHF vOTU inh inactive, TcdB inh inactive, PrPC TRFRET inactive, PriA SSB inh inactive, Vc quorum ag inactive and VHR inh abs inactive.
`COc1cc(C2C(C#N)=C(SCC(=O)Nc3ccc(F)cc3)NC3=C2C(=O)CCC3)cc(OC)c1OC` (stereo not drawn) gave PriA SSB inh inactive.
Cc1ccc(-c2nc3cnccn3c2Nc2ccc3c(c2)OCO3)cc1 was read as CCHF vOTU inh inactive, TcdB inh inactive, PrPC TRFRET inactive, PriA SSB inh 38, Vc quorum ag inactive and VHR inh abs inactive.
`Fc1ccc(N2CCn3c(SCc4cccc(C(F)(F)F)c4)nnc32)cc1` gave PriA SSB inh inactive.
For NC(=O)CSc1nccc(-c2ccccc2)n1 the results were PriA SSB inh inactive.
For COc1cc(/C=C2\SC(=S)N(CC(=O)Nc3ccc(O)cc3)C2=O)cc(OC)c1OC the results were CCHF vOTU inh inactive, TcdB inh inactive, PrPC TRFRET inactive, PriA SSB inh inactive, Vc quorum ag inactive and VHR inh abs 55.8.
COCCn1nc(CNC(=O)c2cccc(C(F)(F)F)c2)cc1-c1ccco1 was read as PriA SSB inh inactive.
`CCN(CC)CCNc1cccc2sc3ccccc3c(=O)c12` gave CCHF vOTU inh inactive, TcdB inh inactive, PrPC TRFRET inactive and Vc quorum ag inactive.
CCOC(=O)CSCC(=O)Nc1cccc(C)c1C was read as PriA SSB inh inactive.
Cc1ccc(S(=O)(=O)N2[C@@H](c3ccccc3)C(C(=O)O)=CC[C@H]2c2ccc3c(c2)OCO3)cc1 was read as CCHF vOTU inh inactive, TcdB inh inactive, PrPC TRFRET inactive, PriA SSB inh inactive and Vc quorum ag inactive.
For COc1cc(CCNC(=O)c2ccccc2NC(=O)C2=C(C)OCCS2)cc(OC)c1OC the results were CCHF vOTU inh inactive, TcdB inh inactive, PrPC TRFRET inactive, PriA SSB inh inactive, Vc quorum ag inactive and VHR inh abs inactive.
Screening CCCCC(NC(=O)Cc1c(C)c2cc3c4c(oc3c(C)c2oc1=O)CCCC4)C(=O)O (stereo not drawn) returned CCHF vOTU inh inactive, TcdB inh inactive, PrPC TRFRET inactive, PriA SSB inh inactive, Vc quorum ag inactive and VHR inh abs 52.
Screening O=C(NN=Cc1ccc(O)cc1O)C(=O)NN=Cc1ccc(O)cc1O returned PriA SSB inh inactive.
`CC(C)(C)c1ccc(-c2nc(C#N)c(N3CCCCC3)o2)cc1` gave PriA SSB inh 72.8.
Cn1cccc1-c1cc(C(=O)NN=Cc2ccccc2Cl)[nH]n1 was read as PriA SSB inh 39.9.
`CCCCNS(=O)(=O)c1ccc2nc(SCC(=O)Nc3sccc3C#N)[nH]c2c1` gave CCHF vOTU inh 29.6, PrPC TRFRET inactive, PriA SSB inh inactive and VHR inh abs inactive.
`CCOC(=O)C1=C(C)NC(=O)NC1c1ccc(-c2ccc(F)cc2)o1` (stereo not drawn) gave CCHF vOTU inh inactive, TcdB inh inactive, PrPC TRFRET inactive, PriA SSB inh inactive, Vc quorum ag inactive and VHR inh abs 52.
For O=C(CS(=O)(=O)Cc1ccccc1)N(Cc1ccco1)c1nc2ccc(F)cc2s1 the results were PriA SSB inh inactive.
Screening CN(C)c1ccc(/C=C/C=C/c2sc3ccccc3[n+]2C)cc1 returned CCHF vOTU inh inactive, TcdB inh inactive, PrPC TRFRET inactive, PriA SSB inh 40, Vc quorum ag inactive and VHR inh abs inactive.
`O=C(O)c1cc2ccccc2cn1` gave CCHF vOTU inh inactive, TcdB inh inactive, PrPC TRFRET inactive, PriA SSB inh 75.3! and Vc quorum ag inactive.
Screening CCn1c(SCC(=O)NCc2ccccc2)nc2nc3c(cc2c1=O)CCCC3 returned CCHF vOTU inh inactive, TcdB inh inactive, PrPC TRFRET inactive, PriA SSB inh inactive, Vc quorum ag inactive and VHR inh abs 52.9.
Nc1cc(C(=O)O)c(N)c2c1C(=O)c1ccccc1C2=O was read as PriA SSB inh 74, Vc quorum ag inactive and VHR inh abs inactive.
O=C(NC(NCc1cccnc1)C(Cl)(Cl)Cl)c1cccc2ccccc12 (stereo not drawn) was read as CCHF vOTU inh inactive, PrPC TRFRET inactive, PriA SSB inh inactive, Vc quorum ag inactive and VHR inh abs 53.8.
For Cn1c(O)c(N=NC(=O)CNC(=O)c2ccccc2)c2cc(Br)ccc21 the results were CCHF vOTU inh inactive, TcdB inh inactive, PrPC TRFRET inactive, PriA SSB inh inactive, Vc quorum ag inactive and VHR inh abs inactive.
Screening O=C(NCc1ccc2c(c1)OCO2)C(=O)NCC1CCCO1 (stereo not drawn) returned CCHF vOTU inh inactive, TcdB inh inactive, PrPC TRFRET inactive, PriA SSB inh inactive, Vc quorum ag inactive and VHR inh abs inactive.
CCOC(=O)c1sc(C)c2c1NC1(CCCCC1)NC2=O was read as CCHF vOTU inh inactive, TcdB inh inactive, PrPC TRFRET inactive, PriA SSB inh inactive, Vc quorum ag inactive and VHR inh abs inactive.
Screening Nc1ccccc1Nc1cc(-c2cccc(Cl)c2)nn1-c1ccccc1 returned CCHF vOTU inh inactive, PrPC TRFRET inactive, PriA SSB inh 58, Vc quorum ag inactive and VHR inh abs inactive.
O=C(C[C@@H]1C[C@@H]2c3cc(NC(=O)c4ccc5c(c4)OCO5)ccc3O[C@@H]2[C@@H](CO)O1)NCc1cccc(F)c1 was read as TcdB inh 17.
COc1ccc(/C=C2\SC(=S)N(CCC(=O)Nc3ccc(C(=O)O)cc3)C2=O)cc1OC was read as PriA SSB inh inactive, Vc quorum ag inactive and VHR inh abs 56.9.
